These sequences were tested against GAB3 (assay: pooled miR-30 sensor sort-seq; sequence = guide strand). Details: shRNA.

In order of falling sensor-assay potency score (higher = more potent):
1. TTGAGATCTCTATTCACTGGGG  0.467
2. TTTCCTTGAATCGTTATGCTTT  0.221
3. TTTTCTATCTCCAATCTGGTGT  0.0351
4. TTGCTGGAGTGCTTGTTCCTGT  -0.331
5. TTGACCAGCTATCACATCTGGT  -0.37
6. TTCCACACTGCACACTCGCTGA  -0.565
7. TTTTGTGCTCTGGAGAGCCTGT  -0.572

What follows are sequences tested against GABBR1 in the same assay as above. Details: shRNA.

In order of rising sensor-assay potency score (higher = more potent):
1. ATGGTAGCAATCTTCTTCCAGC  -1.28
2. TCTTGGTGAACATGGAACCGTA  -1.08
3. TTGTTGTTGGTCGATGACCCTG  -1.05
4. TGGATCACACTTGCTGTCGTGG  -0.99
5. TAGGTCCATCTGTCTATCCCAA  -0.913
6. TAAGACTTGGAGCAGATTCGGA  -0.862
7. TAGTACATGAATGCAATGGAGA  -0.803
8. TCCTTCTTTGTGAAGACCGTGT  -0.749
9. TTCAGCATGACAATCTCAGTTG  -0.723
10. TTCTCCTTCTCCAACAGCCGGG  -0.705
11. TAGACAAATTGCACATGCCTAC  -0.546
12. TAGTTTCTCCACAAATTCCTGG  -0.496
13. TTGAGATTCGGGGAGATCCTTC  -0.396
14. TTTTCAAAGAGTTTCACGCGGG  -0.189
15. TAGTCCGGCAGGATGTCCCTGC  -0.16
16. TGAGGTTCCACATCCTAGCAGC  -0.132
17. TTGTGAGTGTAGACTGAGGGTA  -0.0666
18. TAGCCAATCTTCTTGTAGCTGC  -0.0319
19. TTCTGTGACAAGGAGAGGGTGT  0.0904
20. TTGGATAGCATGTTCTTCCCAG  0.0924
21. TTCTCATCAACTATCCACTGGA  0.124

These sequences were tested against GABRA1 in the same assay as above. Details: shRNA.

In order of rising sensor-assay potency score (higher = more potent):
1. TACTTGACTGGACAATTCCAGA  -1.07
2. TTACACGCTCTCCCAATCCTGG  -1.04
3. ATTGTCATAACCATCTAGGAGT  -0.817
4. TACATCTATTGTATATTCCATA  -0.691
5. TTAGACGTGATCCATCTTCTGC  -0.591
6. TCTGCTACAACCACTGAGCGTG  -0.543
7. TTAGTGAAATAGTTTACTGTGG  -0.522
8. TACTGTGGCAAACTCAATCAGA  -0.32
9. TATTTATCTCTAAAACATCTGG  -0.271
10. TCTTCTGCTACAACCACTGAGC  -0.0993
11. TTAAATATCTGTTAAACTCTAT  -0.0161

Reference: the OligoGym collection
